Laboratory results reported in PubChem BioAssay (NCI).
Compounds without any hit were thinned out: in the full panel of roughly 83,000, 20% have a hit.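 Compound tested at a single concentration for 48 hours in 96-well plates; a percent growth value below 10 was scored as active.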 A number with no mark means an inactive call. The source made the active and inactive calls.

How the values were obtained:
Assay in all cases: NCI-60 one-dose screen, 48 h (100 = growth as untreated, 0 = no growth, -100 = all killed)
Conditions in all cases: 10 µM unless noted
NCI-H23 lung = system: NCI-H23 lung
NCI-H226 lung = system: NCI-H226 lung
NCI-H322M lung = system: NCI-H322M lung
HOP-62 NSCLC = system: HOP-62 NSCLC
NCI-H460 lung = system: NCI-H460 lung
HOP-92 NSCLC = system: HOP-92 NSCLC
NCI-H522 lung = system: NCI-H522 lung
A549/ATCC NSCLC = system: A549/ATCC NSCLC
786-0 renal = system: 786-0 renal
COLO 205 colon = system: COLO 205 colon
DU-145 prostate = system: DU-145 prostate
K-562 leukemia = system: K-562 leukemia
MALME-3M melanoma = system: MALME-3M melanoma
MDA-MB-231 breast = system: MDA-MB-231 breast
RXF 393 renal = system: RXF 393 renal
SF-268 CNS = system: SF-268 CNS
SF-295 CNS = system: SF-295 CNS
SF-539 CNS = system: SF-539 CNS
UACC-257 melanoma = system: UACC-257 melanoma
M14 melanoma = system: M14 melanoma

Row | Compound | growth (NCI-H23 lung) | growth (NCI-H226 lung) | growth (NCI-H322M lung) | growth (HOP-62 NSCLC) | growth (NCI-H460 lung) | growth (HOP-92 NSCLC) | growth (NCI-H522 lung) | growth (A549/ATCC NSCLC) | growth (786-0 renal) | growth (COLO 205 colon) | growth (DU-145 prostate) | growth (K-562 leukemia) | growth (MALME-3M melanoma) | growth (MDA-MB-231 breast) | growth (RXF 393 renal) | growth (SF-268 CNS) | growth (SF-295 CNS) | growth (SF-539 CNS) | growth (UACC-257 melanoma) | growth (M14 melanoma)
1 | COc1c(CNC(=O)CCl)cc2[nH]c(C)cc2c1CNC(=O)CCl | 57.2% | 69.4% | 67.4% | 70.4% | 31.5% | 107% | -2.03% (active) | 56.4% | 68% | 54.8% | 65.8% | 63.5% | 82% | 87.7% | 60.8% | 59.4% | 64.7% | 72.3% | 51.9% | 47.3%
2 | C=C(C)COc1ccc(C(C)(C)C)cc1 | 108% | 95.8% | 102% | 91.2% | 104% | 99.3% | 90.8% | 91.2% | 101% | 104% | 107% | 106% | 116% | 102% | 99.5% | 99.8% | 101% | 102% | 82.6% | 102%
3 | C#CC(O)c1ccccc1 (stereo not given) | 106% | 99.7% | 104% | 108% | 104% | 85.9% | 102% | 101% | 95.6% | 108% | 110% | 99.3% | 99.7% | 101% | 112% | 112% | 110% | 99.7% | 102% | 101%
4 | CCOC(=O)C1(N)CCCCC1 | 96.8% | 98.6% | 107% | 102% | 112% | 102% | 96.8% | 100% | 101% | 110% | 112% | 116% | 100% | 102% | 121% | 102% | 95.4% | 96.9% | 107% | 93.8%
5 | S=C(NCc1ccccc1)N1CCC(CCCC2CCN(C(=S)NCc3ccccc3)CC2)CC1 | 90% | 91.4% | 118% | 97.2% | 106% | 77.5% | 80.2% | 95.5% | 101% | 110% | 105% | 69.9% | 104% | 99.2% | 107% | 93% | 97.7% | 99.1% | 100% | 100%
6 | Nc1ccc2c(c1)Cc1cc(N)c(N)cc1-2 | 86.2% | 95.4% | 92% | 95% | 95.9% | 101% | 74.6% | 77.9% | 107% | 103% | 108% | 97.3% | 95.8% | 84% | 97.3% | 104% | 106% | 109% | 81% | 102%
7 | O=c1n(CC2CO2)c(=O)n(CC2CO2)n1CC1CO1 (stereo not given) | 55.2% | 85.9% | 94% | 46% | 4.78% (active) | 48.6% | 31.4% | 49.4% | 36.9% | 70.1% | 38.4% | 57.4% | 107% | 110% | 80.2% | 53.5% | -10.3% (active) | 18.8% | 86.6% | 48.1%
8 | Nc1ccc(F)cc1F | 103% | 94.8% | 97.4% | 109% | 105% | 77.4% | 102% | 105% | 98.6% | 110% | 110% | 107% | 111% | 93.7% | 92.2% | 109% | 104% | 94.3% | 111% | 101%
9 | O=C(NCc1ccco1)Nc1cccc2c(NC(=O)NCc3ccco3)cccc12 | 75.5% [100 µM] | 112% [100 µM] | 120% [100 µM] | 104% [100 µM] | 111% [100 µM] | 124% [100 µM] | 36.5% [100 µM] | 108% [100 µM] | 104% [100 µM] | 71.4% [100 µM] | 53% [100 µM] | 32.9% [100 µM] | 111% [100 µM] | 97.9% [100 µM] | 117% [100 µM] | 96.3% [100 µM] | 84.1% [100 µM] | 30.2% [100 µM] | 112% [100 µM] | 66.3% [100 µM]
10 | Oc1cc2ccccc2c(-c2c(O)c(O)cc3ccccc23)c1O | 41.5% | 39.6% | 47.9% | 42.3% | 9.65% (active) | -22.5% (active) | 1.24% (active) | 36.1% | 50% | 58.1% | 47.3% | 43.8% | 75.4% | 75.1% | 72.7% | 37.9% | -48% (active) | 21.4% | 56.1% | 25%
11 | Cc1ccc([N+](=O)[O-])c(C)n1 | 108% | 106% | 101% | 106% | 112% | 84.2% | 98.9% | 105% | 114% | 111% | 114% | 114% | 100% | 117% | 128% | 98.6% | 97.7% | 89.5% | 98.1% | 110%
12 | COc1ccc2c(Cl)cc(NC(=O)Nc3c(C)cccc3C)nc2c1 | 96.9% | 4.58% (active) | 54% | 6.88% (active) | 31.4% | 41.3% | 78.1% | 43.3% | 21% | 58.7% | 82.6% | 72.6% | -1.2% (active) | 62.7% | 36.3% | 81.1% | 0.445% (active) | 90.1% | 76.8% | 85.6%
13 | C#CCSc1nnnn1-c1ccccc1 | 97.9% | 82.5% | 98% | 105% | 95.4% | 50.5% | 92.9% | 64% | 92% | 113% | 79.1% | 86% | 104% | 96% | 67.3% | 82.5% | 81.1% | 80.2% | 94.4% | 104%
14 | CC(C)c1ccc(C(=O)OCCCl)cc1 | 94% | 106% | 92.7% | 82.2% | 105% | 163% | 97.2% | 97.9% | 95.2% | 110% | 117% | 103% | 89.9% | 105% | 41.8% | 112% | 83.8% | 104% | 95.3% | 93.6%
15 | CC(CCC#N)(CCC#N)C(=O)c1ccccc1 | 109% | 107% | 112% | 107% | 104% | 61% | 88.1% | 97.1% | 110% | 117% | 106% | 104% | 114% | 109% | 98.6% | 112% | 113% | 115% | 106% | 115%
16 | CCNc1ccc2ccccc2c1N=Nc1ccc(N=Nc2ccccc2)cc1 | 99.4% | 83.6% | 101% | 102% | 84.7% | 98.1% | 90.2% | 102% | 108% | 100% | 121% | 125% | 128% | 93.4% | 118% | 117% | 107% | 104% | 123% | 104%
